# Whole data set: some 1,900 compounds, median “excess over highest single agent (ExcessHSA) synergy score, 6x6 matrix” near -83, cut for the lowest 2% near -370. The entries come from a sample that favours the lowest values as a whole.
# Tested on: NCI-H446
# Experiment: excess over highest single agent (ExcessHSA) synergy score, 6x6 matrix; higher = less synergy (more negative = stronger synergy)
# Settings: 72 h; CellTiter-Glo viability
row,Compound,excess over highest single agent
1,Nc1ccn([C@@H]2O[C@H](CO)[C@@H](O)C2(F)F)c(=O)n1 + Cc1sc2c(c1C)C(c1ccc(Cl)cc1)=N[C@@H](CC(=O)OC(C)(C)C)c1nnc(C)n1-2 [NCGC00250412-19],-379
2,COC[C@H](NC(=O)c1cnc(C)s1)C(=O)N[C@@H](COC)C(=O)N[C@@H](Cc1ccccc1)C(=O)[C@@]1(C)CO1 + Cc1sc2c(c1C)C(c1ccc(Cl)cc1)=N[C@@H](CC(=O)OC(C)(C)C)c1nnc(C)n1-2 [NCGC00250412-19],-227
3,CC(C)C[C@H](NC(=O)[C@H](CCc1ccccc1)NC(=O)CN1CCOCC1)C(=O)N[C@@H](Cc1ccccc1)C(=O)N[C@@H](CC(C)C)C(=O)[C@@]1(C)CO1 + Cc1sc2c(c1C)C(c1ccc(Cl)cc1)=N[C@@H](CC(=O)OC(C)(C)C)c1nnc(C)n1-2 [NCGC00250412-19],-521
4,COc1cc(CCc2cc(NC(=O)c3ccc(N4CC(C)NC(C)C4)cc3)n[nH]2)cc(OC)c1 (stereo not given) + Cc1sc2c(c1C)C(c1ccc(Cl)cc1)=N[C@@H](CC(=O)OC(C)(C)C)c1nnc(C)n1-2 [NCGC00250412-19],-88.8
5,CC(C)C[C@H](NC(=O)[C@@H](O)[C@H](N)Cc1ccccc1)C(=O)O + Cc1sc2c(c1C)C(c1ccc(Cl)cc1)=N[C@@H](CC(=O)OC(C)(C)C)c1nnc(C)n1-2 [NCGC00250412-19],-74.5
6,O=C(CC12CC3CC(CC(C3)C1)C2)Nc1cccc2nc(NCCNCCO)ccc12 + Cc1sc2c(c1C)C(c1ccc(Cl)cc1)=N[C@@H](CC(=O)OC(C)(C)C)c1nnc(C)n1-2 [NCGC00250412-19],-112
7,Nc1ccn([C@@H]2O[C@H](CO)[C@@H](O)[C@@H]2O)c(=O)n1 + Cc1sc2c(c1C)C(c1ccc(Cl)cc1)=N[C@@H](CC(=O)OC(C)(C)C)c1nnc(C)n1-2 [NCGC00250412-19],-107
8,COc1ccccc1[C@H](c1cccc2ccccc12)[C@@](C)(C#N)C(=O)N1CCC(c2cccc(C(F)(F)F)c2)CC1 + Cc1sc2c(c1C)C(c1ccc(Cl)cc1)=N[C@@H](CC(=O)OC(C)(C)C)c1nnc(C)n1-2 [NCGC00250412-19],-352
9,CC1(C)CC(=O)c2c(C(F)(F)F)nn(-c3ccc(C(N)=O)c(N[C@H]4CC[C@H](O)CC4)c3)c2C1 + Cc1sc2c(c1C)C(c1ccc(Cl)cc1)=N[C@@H](CC(=O)OC(C)(C)C)c1nnc(C)n1-2 [NCGC00250412-19],-379
10,CC(=O)N1CCN(c2ccc(OCc3nn(C)c(C)c3-c3cccc4c(CCCOc5cccc6ccccc56)c(C(=O)O)n(Cc5cccnc5)c34)cc2)CC1 + Cc1sc2c(c1C)C(c1ccc(Cl)cc1)=N[C@@H](CC(=O)OC(C)(C)C)c1nnc(C)n1-2 [NCGC00250412-19],97.8
11,Cc1nnc(C(C)C)n1[C@H]1C[C@H]2CC[C@@H](C1)N2CC[C@H](NC(=O)C1CCC(F)(F)CC1)c1ccccc1 + Cc1sc2c(c1C)C(c1ccc(Cl)cc1)=N[C@@H](CC(=O)OC(C)(C)C)c1nnc(C)n1-2 [NCGC00250412-19],-88.4
12,CC1(C)CC(=O)c2c(C(F)(F)F)nn(-c3ccc(C(N)=O)c(N[C@H]4CC[C@H](OC(=O)CN)CC4)c3)c2C1 + Cc1sc2c(c1C)C(c1ccc(Cl)cc1)=N[C@@H](CC(=O)OC(C)(C)C)c1nnc(C)n1-2 [NCGC00250412-19],-482
13,Cc1cc(OCCCS(C)(=O)=O)cc(C)c1-c1cccc(COc2ccc3c(c2)OC[C@H]3CC(=O)O)c1 + Cc1sc2c(c1C)C(c1ccc(Cl)cc1)=N[C@@H](CC(=O)OC(C)(C)C)c1nnc(C)n1-2 [NCGC00250412-19],-123
14,CC(=O)O/N=C1/C(c2c(O)[nH]c3cc(Br)ccc23)=Nc2ccccc21 + Cc1sc2c(c1C)C(c1ccc(Cl)cc1)=N[C@@H](CC(=O)OC(C)(C)C)c1nnc(C)n1-2 [NCGC00250412-19],54.4
15,O=c1c(-c2ccc(O)cc2)coc2cc(O[C@@H]3O[C@H](CO)[C@@H](O)[C@H](O)[C@H]3O)ccc12 + Cc1sc2c(c1C)C(c1ccc(Cl)cc1)=N[C@@H](CC(=O)OC(C)(C)C)c1nnc(C)n1-2 [NCGC00250412-19],-180
16,c1ccc2c(CCNc3ccc(Nc4ccncc4)cc3)c[nH]c2c1 + Cc1sc2c(c1C)C(c1ccc(Cl)cc1)=N[C@@H](CC(=O)OC(C)(C)C)c1nnc(C)n1-2 [NCGC00250412-19],-76.1
17,NC1(Cc2ccc(Cl)cc2)CCN(c2ncnc3[nH]ccc23)CC1 + Cc1sc2c(c1C)C(c1ccc(Cl)cc1)=N[C@@H](CC(=O)OC(C)(C)C)c1nnc(C)n1-2 [NCGC00250412-19],-66
18,COc1cccc2c1CCCC2CCCN1CCN(C2CCCCC2)CC1 (stereo not given) + Cc1sc2c(c1C)C(c1ccc(Cl)cc1)=N[C@@H](CC(=O)OC(C)(C)C)c1nnc(C)n1-2 [NCGC00250412-19],-180
19,Cc1c(NC(=O)c2ccc(C(C)(C)C)cc2)cccc1-c1cn(C)c(=O)c(Nc2ccc(C(=O)N3CCOCC3)cc2)n1 + Cc1sc2c(c1C)C(c1ccc(Cl)cc1)=N[C@@H](CC(=O)OC(C)(C)C)c1nnc(C)n1-2 [NCGC00250412-19],-90.9
20,Cc1cc(SCc2sc(-c3ccc(C(F)(F)F)cc3)nc2C)ccc1OCC(=O)O + Cc1sc2c(c1C)C(c1ccc(Cl)cc1)=N[C@@H](CC(=O)OC(C)(C)C)c1nnc(C)n1-2 [NCGC00250412-19],-98.3
21,FC(F)(F)c1ccc(Nc2nc3ccc(Oc4ccnc(-c5ncc(C(F)(F)F)[nH]5)c4)cc3[nH]2)cc1 + Cc1sc2c(c1C)C(c1ccc(Cl)cc1)=N[C@@H](CC(=O)OC(C)(C)C)c1nnc(C)n1-2 [NCGC00250412-19],-7.92
22,O=C1NC(=O)C(c2cnc3ccccn23)=C1c1cn2c3c(cccc13)CN(C(=O)N1CCOCC1)CC2 + Cc1sc2c(c1C)C(c1ccc(Cl)cc1)=N[C@@H](CC(=O)OC(C)(C)C)c1nnc(C)n1-2 [NCGC00250412-19],-24.9
23,Oc1ccc2ccccc2c1SSc1c(O)ccc2ccccc12 + Cc1sc2c(c1C)C(c1ccc(Cl)cc1)=N[C@@H](CC(=O)OC(C)(C)C)c1nnc(C)n1-2 [NCGC00250412-19],56.9
24,Nc1ccn([C@@H]2O[C@H](CO)[C@@H](O)[C@H]2O)c(=O)n1 + Cc1sc2c(c1C)C(c1ccc(Cl)cc1)=N[C@@H](CC(=O)OC(C)(C)C)c1nnc(C)n1-2 [NCGC00250412-19],-268
25,NS(=O)(=O)OC[C@@H]1C[C@@H](n2ccc3c(N[C@H]4CCc5ccccc54)ncnc32)C[C@@H]1O + Cc1sc2c(c1C)C(c1ccc(Cl)cc1)=N[C@@H](CC(=O)OC(C)(C)C)c1nnc(C)n1-2 [NCGC00250412-19],-544

# From the supplement of paper PMC10077471
